Where a structure was tested more than once in an assay, its records may differ in their call. Active and inactive are the calls of the source. Rule for the calls: active = hit-call score of the fitted dose curve at least 0.9, where 1 is the maximum; inactive = score below 0.9.
Tests used:
[1] = read-out: Interleukin-1 alpha (IL1a), IL1A (gene 3552); experiment: BSK_KF3CT_IL1a: BioMAP Diversity Plus: KF3CT Assay for Interleukin-1 alpha (IL1a) Biomarker Activity (AID 2283070); settings: primary human keratinocytes with fibroblasts; actives raise or lower the signal
Method in brief: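 Chemicals were dosed onto co-cultured human keratinocytes and foreskin fibroblasts, IL-1a was quantified by ELISA at 24 h, and activity was fitted in both directions relative to DMSO controls.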

[2] = read-out: TIMP metallopeptidase inhibitor 2 (TIMP2), TIMP2 (gene 7077); experiment: BSK_KF3CT_TIMP2: BioMAP Diversity Plus: KF3CT Assay for TIMP metallopeptidase inhibitor 2 (TIMP2) Biomarker Activity (AID 2283071); settings: primary human keratinocytes with fibroblasts; actives raise or lower the signal
Method in brief: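 Human primary keratinocyte/foreskin fibroblast co-culture dosed with chemical and sampled at 24 h. TIMP-2 levels quantified by ELISA; bidirectional fitting against DMSO negative control as baseline.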

[3] = read-out: Transforming growth factor beta 1 (TGFb1), TGFB1 (gene 7040); experiment: BSK_KF3CT_TGFb1: BioMAP Diversity Plus: KF3CT Assay for Transforming growth factor beta 1 (TGFb1) Biomarker Activity (AID 2283072); settings: primary human keratinocytes with fibroblasts; actives raise or lower the signal
Method in brief: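 Human keratinocyte plus foreskin fibroblast primary co-culture, dosed with chemical for 24 h. TGF-b1 quantified by ELISA. Activity fitted bidirectionally against DMSO negative control as baseline.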

[4] = read-out: C-C motif chemokine 2 (Homo sapiens) (UniProt P13500); experiment: BSK_KF3CT_MCP1: BioMAP Diversity Plus: KF3CT Assay for Monocyte Chemoattractant Protein 1 (MCP1/CCL2) Biomarker Activity (AID 2283073); settings: primary human keratinocytes with fibroblasts; actives raise or lower the signal
Method in brief: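 ELISA readout of MCP-1 after 24 h chemical dosing of a human skin primary co-culture of keratinocytes and foreskin fibroblasts. Activity was fitted in both directions against DMSO.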

[5] = read-out: Matrix Metallopeptidase 9 (MMP9), MMP9 (gene 4318); experiment: BSK_KF3CT_MMP9: BioMAP Diversity Plus: KF3CT Assay for Matrix Metallopeptidase 9 (MMP9) Biomarker Activity (AID 2283074); settings: primary human keratinocytes with fibroblasts; actives raise or lower the signal;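 for AC50: MMP9 protein level quantified by ELISA in the co-culture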
Method in brief: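 Human keratinocyte/foreskin fibroblast co-culture; compound added; 24 h; MMP-9 by ELISA; bidirectional fit vs DMSO baseline.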

[6] = read-out: urokinase plasminogen activator (uPA), PLAU (gene 5328); experiment: BSK_KF3CT_uPA: BioMAP Diversity Plus: KF3CT Assay for urokinase plasminogen activator (uPA) Biomarker Activity (AID 2283075); settings: primary human keratinocytes with fibroblasts; actives raise or lower the signal
Method in brief: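 ELISA readout of uPA, analyzed for signal gain or loss relative to DMSO, from a human primary keratinocyte–foreskin fibroblast co-culture measured 24 h after chemical treatment.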

CD40, CD40 (gene 958) = experiment: BSK_LPS_CD40: BioMAP Diversity Plus: LPS Assay for CD40 Biomarker Activity (AID 2283076); settings: primary human HUVEC with PBMC; actives raise or lower the signal
Method in brief: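 Cells were dosed, incubated 24 h, then assayed for CD40 by ELISA. Gain or loss of signal was analysed relative to DMSO controls. The culture paired human umbilical vein endothelium with peripheral blood mononuclear cells.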

[7] = read-out: E-selectin (Homo sapiens) (UniProt P16581); experiment: BSK_LPS_Eselectin: BioMAP Diversity Plus: LPS Assay for Eselectin Biomarker Activity (AID 2283077); settings: primary human HUVEC with PBMC; actives raise or lower the signal
Method in brief: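 Primary human vascular co-culture (endothelium plus PBMC) was dosed with chemical, then E-selectin quantified by ELISA at 24 h. Endpoint values derive from bidirectional curve fitting relative to DMSO.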

[8] = read-out: Interleukin-8 (IL8), CXCL8 (gene 3576); experiment: BSK_LPS_IL8: BioMAP Diversity Plus: LPS Assay for Interleukin-8 (IL8) Biomarker Activity (AID 2283078); settings: primary human HUVEC with PBMC; actives raise or lower the signal
Method in brief: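 Readout is IL-8 by ELISA, taken 24 h after compounds were added to LPS-stimulated endothelial/PBMC co-cultures. Both increases and decreases relative to DMSO control were scored through bidirectional fitting.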

[9] = BSK_LPS_SRB: Viability Assessment in the BioMAP Diversity Plus: LPS Assay (AID 2283079); settings: primary human HUVEC with PBMC;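 note: total protein by sulforhodamine B absorbance as a cytotoxicity measure; measured one day after compound addition; fitted in both directions against DMSO so loss or gain of signal counts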
Method in brief: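 Readout is SRB absorbance at 560 nm (0.1% stain, TCA-fixed parallel cultures) as a total-protein cytotoxicity measure. Cells: primary human umbilical vein endothelium plus peripheral blood mononuclear cells, 24 h after chemical exposure; DMSO served as baseline.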

E-selectin (Homo sapiens), sequence (P16581 whole entry, looked up): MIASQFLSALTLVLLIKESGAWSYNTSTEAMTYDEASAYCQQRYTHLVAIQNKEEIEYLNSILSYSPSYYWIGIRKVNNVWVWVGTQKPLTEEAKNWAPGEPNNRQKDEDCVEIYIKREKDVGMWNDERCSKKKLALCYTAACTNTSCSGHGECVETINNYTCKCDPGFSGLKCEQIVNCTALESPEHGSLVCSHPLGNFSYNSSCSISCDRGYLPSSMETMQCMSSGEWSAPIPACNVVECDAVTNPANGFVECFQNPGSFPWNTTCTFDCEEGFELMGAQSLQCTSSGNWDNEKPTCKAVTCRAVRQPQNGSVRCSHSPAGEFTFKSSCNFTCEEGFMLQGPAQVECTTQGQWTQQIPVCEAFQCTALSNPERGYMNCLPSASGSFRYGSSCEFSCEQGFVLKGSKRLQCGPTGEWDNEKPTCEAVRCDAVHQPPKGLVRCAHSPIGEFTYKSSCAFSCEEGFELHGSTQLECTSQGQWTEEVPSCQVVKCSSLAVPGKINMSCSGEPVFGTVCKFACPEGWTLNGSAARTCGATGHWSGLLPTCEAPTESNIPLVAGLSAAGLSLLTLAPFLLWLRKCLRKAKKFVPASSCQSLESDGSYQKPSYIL

Row | Compound | outcome [1] | AC50 [2] | outcome [3] | outcome [4] | outcome [5] | AC50 [6] | outcome (CD40, CD40 (gene 958)) | outcome [7] | outcome [8] | outcome [9] | AC50 [3] | AC50 [4] | AC50 [5] | outcome [2] | outcome [6] | AC50 [1] | AC50 (CD40, CD40 (gene 958)) | AC50 [7] | AC50 [8] | AC50 [9]
1 | CC(=O)OC(C)(C)C1CC=C(C)CC1 (stereo not given) | inactive | 33.8 µM (active) | inactive | inactive | inactive | 32.4 µM (active) | inactive | inactive | inactive | inactive |  |  |  |  |  |  |  |  |  | 
2 | CCCCCCCC1CCCC1=O (stereo not given) | inactive | 31.3 µM (active) |  |  |  | 35.6 µM (active) | inactive | inactive | inactive | inactive | 36.3 µM (active) | 31.5 µM (active) | 28.7 µM (active) |  |  |  |  |  |  | 
3 | Nc1ccc(N)c([N+](=O)[O-])c1 | inactive |  | inactive | inactive | inactive |  | inactive | inactive | inactive | inactive |  |  |  | inactive | inactive |  |  |  |  | 
4 | COC(=O)c1ccc(C(=O)OC)cc1 | inactive |  | inactive | inactive | inactive |  | inactive | inactive | inactive | inactive |  |  |  | inactive | inactive |  |  |  |  | 
5 | CCC(=O)OCC=Cc1ccccc1 | inactive |  | inactive | inactive | inactive |  | inactive | inactive | inactive | inactive |  |  |  | inactive | inactive |  |  |  |  | 
6 | c1ccc(OCCOc2ccccc2)cc1 | inactive |  |  | inactive | inactive |  | inactive | inactive | inactive | inactive |  |  |  | inactive | inactive | 2.45 µM (active) |  |  |  | 
7 | CC1=CC(C)C(C=O)C(C)C1 (stereo not given) (tested in a mixture with another compound) | inactive |  | inactive | inactive | inactive |  | inactive | inactive | inactive | inactive |  |  |  | inactive | inactive |  |  |  |  | 
8 | NC(=O)c1c(Cl)cccc1Cl | inactive |  | inactive | inactive | inactive |  | inactive | inactive | inactive | inactive |  |  |  | inactive | inactive |  |  |  |  | 
9 | O=S1(=O)CC(Cl)(Cl)C(Cl)(Cl)C1 |  | 1.36 µM (active) |  |  |  | 2 µM (active) |  |  |  |  | 1.11 µM (active) | 1.38 µM (active) | 1.74 µM (active) |  |  | 1.52 µM (active) | 0.457 µM (active) | 1.1 µM (active) | 1.47 µM (active) | 5.01 µM (active)
10 | C#C[C@]1(O)CC[C@H]2[C@@H]3CCc4cc(O)ccc4[C@H]3CC[C@@]21C | inactive |  | inactive | inactive | inactive |  | inactive | inactive |  |  |  |  |  | inactive | inactive |  |  |  | 31.2 µM (active) | 9.58 µM (active)
11 | O=C1OC2(c3ccc(O)cc3Oc3cc(O)ccc32)c2ccccc21 | inactive |  | inactive | inactive | inactive |  | inactive | inactive | inactive | inactive |  |  |  | inactive | inactive |  |  |  |  | 
12 | c1ccc2c(c1)-c1ccc3ccc4cccc5cc-2c1c3c45 | inactive | 0.825 µM (active) | inactive |  | inactive |  |  | inactive | inactive | inactive |  | 0.238 µM (active) |  |  | inactive |  | 2.76 µM (active) |  |  | 
13 | CCCCCCCCCCCCS |  | 20 µM (active) |  | inactive |  | 20 µM (active) |  |  | inactive |  | 29.3 µM (active) |  | 14.2 µM (active) |  |  | 20 µM (active) | 20 µM (active) | 20 µM (active) |  | 20 µM (active)
14 | CCCCCCCCCC(=O)OCC | inactive |  |  |  | inactive |  | inactive | inactive | inactive | inactive | 32.2 µM (active) | 13.3 µM (active) |  | inactive | inactive |  |  |  |  | 
15 | CC(=O)CCC=C(C)CCC=C(C)C | inactive |  | inactive | inactive | inactive |  | inactive | inactive | inactive | inactive |  |  |  | inactive | inactive |  |  |  |  | 
16 | OCCN1CCOCC1 | inactive |  | inactive | inactive | inactive |  | inactive | inactive | inactive | inactive |  |  |  | inactive | inactive |  |  |  |  | 
17 | C[C@]12CC[C@@H]3c4ccc(O)cc4CC[C@H]3[C@@H]1CC[C@@H]2O | inactive |  | inactive | inactive | inactive |  | inactive | inactive | inactive |  |  |  |  | inactive | inactive |  |  |  |  | 12 µM (active)
18 | CC(C)(C)c1cccc(O)c1 | inactive |  | inactive | inactive | inactive |  | inactive | inactive | inactive | inactive |  |  |  | inactive | inactive |  |  |  |  | 
19 | O=C(c1ccc(OCCN2CCCCC2)cc1)c1c(-c2ccc(O)cc2)sc2cc(O)ccc12 |  | 29.3 µM (active) |  |  |  | 34.9 µM (active) |  |  |  |  | 19.8 µM (active) | 29.1 µM (active) | 17.9 µM (active) |  |  | 21.8 µM (active) | 16.6 µM (active) | 38.3 µM (active) | 33.8 µM (active) | 26.7 µM (active)
20 | C=C1CC/C=C(\C)CC[C@@H]2[C@@H]1CC2(C)C |  | 10.8 µM (active) |  |  |  | 34.5 µM (active) |  |  | inactive |  | 20 µM (active) | 4.87 µM (active) | 20 µM (active) |  |  | 29.6 µM (active) | 30.5 µM (active) | 21.2 µM (active) |  | 36.3 µM (active)
21 | CC(C)Cc1ccc(C(C)C(=O)O)cc1 (stereo not given) | inactive |  | inactive | inactive | inactive |  | inactive | inactive | inactive | inactive |  |  |  | inactive | inactive |  |  |  |  | 
22 | CC=CC(=O)C1=C(C)C=CCC1(C)C | inactive |  | inactive | inactive | inactive |  | inactive | inactive | inactive | inactive |  |  |  | inactive | inactive |  |  |  |  | 

Reference: PubChem BioAssay (EPA / NIEHS)
